From ChEMBL document CHEMBL1961873, “Compounds: GSK PKIS; Assays: Nanosyn kinase panel” (2012) come the findings set out here.

By inhibition is commonly meant the drop in the measured response relative to a control, in per cent.

The target in experiment [1] is T1, Serine/threonine-protein kinase Nek9 (Homo sapiens) (UniProt Q8TD19).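 Further: each value is a mean percent inhibition of NEK9.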
T1 sequence (whole entry): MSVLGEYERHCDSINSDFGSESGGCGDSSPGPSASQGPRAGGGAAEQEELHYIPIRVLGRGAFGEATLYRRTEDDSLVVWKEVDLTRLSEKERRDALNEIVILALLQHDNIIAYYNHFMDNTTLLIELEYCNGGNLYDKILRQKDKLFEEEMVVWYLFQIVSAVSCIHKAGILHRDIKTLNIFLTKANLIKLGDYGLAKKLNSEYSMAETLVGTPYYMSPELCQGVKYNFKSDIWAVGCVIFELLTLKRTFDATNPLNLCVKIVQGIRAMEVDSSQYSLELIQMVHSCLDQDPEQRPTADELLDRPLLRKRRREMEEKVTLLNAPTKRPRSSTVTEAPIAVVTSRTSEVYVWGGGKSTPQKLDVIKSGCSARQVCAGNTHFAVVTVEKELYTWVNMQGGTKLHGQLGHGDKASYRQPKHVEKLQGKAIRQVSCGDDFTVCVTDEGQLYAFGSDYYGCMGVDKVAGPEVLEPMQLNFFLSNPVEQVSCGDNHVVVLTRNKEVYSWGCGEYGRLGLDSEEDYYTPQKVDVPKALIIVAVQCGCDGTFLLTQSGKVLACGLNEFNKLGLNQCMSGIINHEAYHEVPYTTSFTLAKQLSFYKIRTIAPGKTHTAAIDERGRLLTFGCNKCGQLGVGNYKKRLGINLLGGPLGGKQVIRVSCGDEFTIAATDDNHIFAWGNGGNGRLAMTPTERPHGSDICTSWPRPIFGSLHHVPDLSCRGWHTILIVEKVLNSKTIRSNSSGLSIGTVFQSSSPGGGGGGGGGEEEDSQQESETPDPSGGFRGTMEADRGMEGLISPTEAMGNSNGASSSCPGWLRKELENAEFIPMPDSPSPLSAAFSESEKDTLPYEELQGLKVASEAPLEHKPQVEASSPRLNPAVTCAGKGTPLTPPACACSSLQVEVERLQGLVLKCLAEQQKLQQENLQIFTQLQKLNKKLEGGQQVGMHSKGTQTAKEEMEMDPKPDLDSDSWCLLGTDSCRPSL
The settings on record: at 1 µM.

Experiment [2] addresses Serine/threonine-protein kinase PLK1 (Homo sapiens) (UniProt P53350). The note with it: at 0.1 µM.
The target is the same in experiment [3]. The note with it: at 1 µM.
For experiment [4], the target named is T2, Dual specificity protein kinase TTK (Homo sapiens) (UniProt P33981).
T2 sequence (whole entry): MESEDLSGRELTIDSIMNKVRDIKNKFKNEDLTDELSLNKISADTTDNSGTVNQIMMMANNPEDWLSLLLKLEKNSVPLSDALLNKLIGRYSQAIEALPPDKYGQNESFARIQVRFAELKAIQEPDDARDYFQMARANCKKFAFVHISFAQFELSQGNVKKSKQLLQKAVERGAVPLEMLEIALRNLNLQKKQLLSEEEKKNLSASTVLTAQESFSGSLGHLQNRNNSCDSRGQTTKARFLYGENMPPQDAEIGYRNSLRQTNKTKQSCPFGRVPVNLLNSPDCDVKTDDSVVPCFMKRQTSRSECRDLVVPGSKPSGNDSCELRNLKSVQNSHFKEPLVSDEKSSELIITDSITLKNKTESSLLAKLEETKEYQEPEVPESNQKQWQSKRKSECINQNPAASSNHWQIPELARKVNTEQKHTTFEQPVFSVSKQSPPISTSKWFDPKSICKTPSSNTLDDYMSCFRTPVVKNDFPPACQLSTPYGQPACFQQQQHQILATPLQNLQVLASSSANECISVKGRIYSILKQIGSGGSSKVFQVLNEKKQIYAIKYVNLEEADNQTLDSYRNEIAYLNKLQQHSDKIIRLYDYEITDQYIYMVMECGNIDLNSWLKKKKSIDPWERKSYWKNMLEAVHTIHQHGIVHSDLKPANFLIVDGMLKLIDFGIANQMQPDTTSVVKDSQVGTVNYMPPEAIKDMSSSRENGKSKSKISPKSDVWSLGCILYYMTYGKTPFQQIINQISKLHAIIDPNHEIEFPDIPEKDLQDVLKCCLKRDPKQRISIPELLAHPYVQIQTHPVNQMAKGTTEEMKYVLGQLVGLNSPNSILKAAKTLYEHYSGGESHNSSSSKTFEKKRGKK
The settings on record: at 0.1 µM.

Experiment [5] deals with T3, Receptor-type tyrosine-protein kinase FLT3 (Homo sapiens), P36888 [D835Y].
T3 sequence (whole entry): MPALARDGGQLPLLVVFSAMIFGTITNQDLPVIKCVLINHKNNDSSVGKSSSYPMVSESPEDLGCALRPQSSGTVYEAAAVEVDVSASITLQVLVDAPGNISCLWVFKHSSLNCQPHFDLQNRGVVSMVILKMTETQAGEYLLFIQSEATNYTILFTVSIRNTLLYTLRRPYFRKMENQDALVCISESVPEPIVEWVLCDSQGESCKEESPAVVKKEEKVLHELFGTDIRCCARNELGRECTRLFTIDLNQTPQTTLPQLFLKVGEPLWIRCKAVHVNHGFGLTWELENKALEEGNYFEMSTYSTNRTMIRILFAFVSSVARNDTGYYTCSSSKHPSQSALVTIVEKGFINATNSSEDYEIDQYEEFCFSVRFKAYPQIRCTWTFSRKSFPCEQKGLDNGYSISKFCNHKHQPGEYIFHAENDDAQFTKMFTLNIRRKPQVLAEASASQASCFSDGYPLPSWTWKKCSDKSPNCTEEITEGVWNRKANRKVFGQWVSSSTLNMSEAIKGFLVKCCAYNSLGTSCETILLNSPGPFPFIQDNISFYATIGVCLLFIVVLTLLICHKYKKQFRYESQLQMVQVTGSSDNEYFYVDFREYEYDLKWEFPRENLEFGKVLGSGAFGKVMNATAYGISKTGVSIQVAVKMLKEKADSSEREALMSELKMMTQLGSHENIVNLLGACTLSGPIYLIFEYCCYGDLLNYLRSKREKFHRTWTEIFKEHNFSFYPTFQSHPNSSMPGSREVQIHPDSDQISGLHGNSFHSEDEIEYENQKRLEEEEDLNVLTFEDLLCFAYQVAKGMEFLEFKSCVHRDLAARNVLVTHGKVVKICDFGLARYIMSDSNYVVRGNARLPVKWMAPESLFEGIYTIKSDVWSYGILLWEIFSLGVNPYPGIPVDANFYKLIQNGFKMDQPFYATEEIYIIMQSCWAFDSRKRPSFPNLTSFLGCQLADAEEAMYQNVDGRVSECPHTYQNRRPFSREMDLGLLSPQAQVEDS
The settings on record: at 1 µM.

Experiment [6] addresses Vascular endothelial growth factor receptor 3 (Homo sapiens) (UniProt P35916). The note with it: at 0.1 µM.
The target is the same in experiment [7]. The note with it: at 1 µM.
Experiment [8] has as its target Macrophage colony-stimulating factor 1 receptor (Homo sapiens) (UniProt P07333). The settings on record: at 0.1 µM.
The target is the same in experiment [9]. The note with it: at 1 µM.
The target of experiment [10] is Tyrosine-protein kinase Fyn (Homo sapiens) (UniProt P06241). The settings on record: at 0.1 µM.
The target is the same in experiment [11]. The note with it: at 1 µM.
Experiment [12] addresses Tyrosine-protein kinase HCK (Homo sapiens) (UniProt P08631). The note with it: at 0.1 µM.
For experiment [13] the target is unchanged. The settings on record: at 1 µM.
Experiment [14] deals with Insulin-like growth factor 1 receptor (Homo sapiens) (UniProt P08069). The settings on record: at 0.1 µM.
Experiment [15] shares this target. The note with it: at 1 µM.
Experiment [16] concerns the target Insulin receptor (Homo sapiens) (UniProt P06213). The note with it: at 0.1 µM.
For experiment [17] the target is unchanged. The note with it: at 1 µM.
Experiment [18] concerns the target Insulin receptor-related protein (Homo sapiens) (UniProt P14616). The note with it: at 0.1 µM.
The target is the same in experiment [19]. The settings on record: at 1 µM.
The target of experiment [20] is T4, Tyrosine-protein kinase ITK/TSK (Homo sapiens) (UniProt Q08881).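 Further: mean percent inhibition of ITK from the GSK PKIS screen.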
T4 sequence (whole entry): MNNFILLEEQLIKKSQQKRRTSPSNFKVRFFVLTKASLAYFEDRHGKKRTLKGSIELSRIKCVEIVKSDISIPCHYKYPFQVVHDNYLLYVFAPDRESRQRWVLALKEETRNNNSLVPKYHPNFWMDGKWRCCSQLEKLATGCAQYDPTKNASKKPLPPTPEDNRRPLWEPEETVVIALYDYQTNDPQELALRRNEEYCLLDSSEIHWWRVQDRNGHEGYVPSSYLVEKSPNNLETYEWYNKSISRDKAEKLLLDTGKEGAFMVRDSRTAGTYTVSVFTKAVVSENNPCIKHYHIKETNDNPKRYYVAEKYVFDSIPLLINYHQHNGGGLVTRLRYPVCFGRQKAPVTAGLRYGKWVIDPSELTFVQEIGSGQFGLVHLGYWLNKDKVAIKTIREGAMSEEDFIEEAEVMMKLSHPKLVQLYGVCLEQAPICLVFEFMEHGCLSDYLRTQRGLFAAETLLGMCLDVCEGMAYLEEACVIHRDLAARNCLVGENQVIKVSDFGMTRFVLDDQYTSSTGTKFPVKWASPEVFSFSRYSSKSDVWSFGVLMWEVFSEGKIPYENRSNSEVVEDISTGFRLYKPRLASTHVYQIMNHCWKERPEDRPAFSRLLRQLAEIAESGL
The note with it: at 0.1 µM.

Chain of Serine/threonine-protein kinase PLK1 (Homo sapiens) (P53350 whole entry): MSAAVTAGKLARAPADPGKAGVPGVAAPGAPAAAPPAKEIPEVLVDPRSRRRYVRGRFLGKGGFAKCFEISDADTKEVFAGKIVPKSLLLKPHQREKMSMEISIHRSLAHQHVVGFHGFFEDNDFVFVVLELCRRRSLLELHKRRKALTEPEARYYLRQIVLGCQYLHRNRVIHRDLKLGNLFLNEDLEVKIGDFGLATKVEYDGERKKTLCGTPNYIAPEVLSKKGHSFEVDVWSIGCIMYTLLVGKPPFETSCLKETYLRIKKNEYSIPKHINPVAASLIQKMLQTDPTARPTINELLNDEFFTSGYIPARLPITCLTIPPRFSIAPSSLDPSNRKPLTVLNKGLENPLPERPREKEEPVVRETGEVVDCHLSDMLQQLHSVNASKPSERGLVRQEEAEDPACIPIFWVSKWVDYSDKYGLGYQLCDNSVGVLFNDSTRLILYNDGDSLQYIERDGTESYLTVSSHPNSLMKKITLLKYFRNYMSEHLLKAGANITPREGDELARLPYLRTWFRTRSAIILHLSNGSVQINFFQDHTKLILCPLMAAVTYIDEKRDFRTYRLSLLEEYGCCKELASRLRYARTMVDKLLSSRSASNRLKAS
Chain of Insulin-like growth factor 1 receptor (Homo sapiens) (P08069 31-736 limits assumed): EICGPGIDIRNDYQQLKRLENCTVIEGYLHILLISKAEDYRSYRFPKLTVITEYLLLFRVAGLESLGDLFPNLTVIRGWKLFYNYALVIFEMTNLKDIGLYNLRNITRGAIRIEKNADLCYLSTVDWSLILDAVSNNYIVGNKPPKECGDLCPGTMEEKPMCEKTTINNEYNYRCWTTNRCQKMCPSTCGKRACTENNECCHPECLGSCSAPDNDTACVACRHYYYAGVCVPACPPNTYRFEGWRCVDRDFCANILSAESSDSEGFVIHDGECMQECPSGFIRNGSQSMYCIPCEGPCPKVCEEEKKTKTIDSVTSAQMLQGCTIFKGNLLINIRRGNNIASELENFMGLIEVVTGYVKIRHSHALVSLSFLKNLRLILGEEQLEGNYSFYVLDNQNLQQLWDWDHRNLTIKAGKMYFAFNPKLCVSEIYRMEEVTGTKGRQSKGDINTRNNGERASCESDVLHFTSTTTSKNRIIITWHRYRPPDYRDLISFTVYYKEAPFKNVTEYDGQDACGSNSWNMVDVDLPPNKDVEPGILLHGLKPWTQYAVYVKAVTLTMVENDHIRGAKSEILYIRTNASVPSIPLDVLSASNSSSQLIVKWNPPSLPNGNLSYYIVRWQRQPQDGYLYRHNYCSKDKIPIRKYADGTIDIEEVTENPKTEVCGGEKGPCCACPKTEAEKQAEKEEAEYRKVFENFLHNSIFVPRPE
Chain of Insulin-like growth factor 1 receptor (Homo sapiens) (P08069 741-1367 limits assumed): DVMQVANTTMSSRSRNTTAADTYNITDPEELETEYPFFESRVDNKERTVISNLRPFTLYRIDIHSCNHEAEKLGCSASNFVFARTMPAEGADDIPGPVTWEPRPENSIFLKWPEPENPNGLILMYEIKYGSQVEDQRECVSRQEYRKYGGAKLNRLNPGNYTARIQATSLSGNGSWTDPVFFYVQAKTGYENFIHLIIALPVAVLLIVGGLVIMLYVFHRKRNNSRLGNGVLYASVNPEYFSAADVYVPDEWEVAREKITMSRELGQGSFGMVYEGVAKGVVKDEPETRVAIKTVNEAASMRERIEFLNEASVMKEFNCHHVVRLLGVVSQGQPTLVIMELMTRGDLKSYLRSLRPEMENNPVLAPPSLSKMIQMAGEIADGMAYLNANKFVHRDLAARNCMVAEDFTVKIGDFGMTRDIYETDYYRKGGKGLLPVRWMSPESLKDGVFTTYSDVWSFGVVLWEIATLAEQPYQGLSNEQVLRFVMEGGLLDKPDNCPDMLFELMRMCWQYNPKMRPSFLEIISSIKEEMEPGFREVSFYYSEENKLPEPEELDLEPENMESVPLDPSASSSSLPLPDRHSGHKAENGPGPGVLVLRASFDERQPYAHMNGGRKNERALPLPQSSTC
Chain of Tyrosine-protein kinase HCK (Homo sapiens) (P08631 2-526 limits assumed): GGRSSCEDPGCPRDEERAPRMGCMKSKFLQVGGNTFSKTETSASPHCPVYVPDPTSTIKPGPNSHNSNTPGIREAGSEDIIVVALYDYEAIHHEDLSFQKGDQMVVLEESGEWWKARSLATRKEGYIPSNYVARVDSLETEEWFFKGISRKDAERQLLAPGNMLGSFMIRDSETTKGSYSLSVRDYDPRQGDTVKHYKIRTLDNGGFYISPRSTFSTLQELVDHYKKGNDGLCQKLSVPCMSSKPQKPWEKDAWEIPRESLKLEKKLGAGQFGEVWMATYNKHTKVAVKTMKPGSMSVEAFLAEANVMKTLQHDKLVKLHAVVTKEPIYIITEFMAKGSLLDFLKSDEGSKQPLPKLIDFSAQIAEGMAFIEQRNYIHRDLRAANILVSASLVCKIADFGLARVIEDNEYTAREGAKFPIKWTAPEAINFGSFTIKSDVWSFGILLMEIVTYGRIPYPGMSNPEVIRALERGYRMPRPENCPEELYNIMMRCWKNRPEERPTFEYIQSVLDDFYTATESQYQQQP
Chain of Tyrosine-protein kinase Fyn (Homo sapiens) (P06241 2-537 limits assumed): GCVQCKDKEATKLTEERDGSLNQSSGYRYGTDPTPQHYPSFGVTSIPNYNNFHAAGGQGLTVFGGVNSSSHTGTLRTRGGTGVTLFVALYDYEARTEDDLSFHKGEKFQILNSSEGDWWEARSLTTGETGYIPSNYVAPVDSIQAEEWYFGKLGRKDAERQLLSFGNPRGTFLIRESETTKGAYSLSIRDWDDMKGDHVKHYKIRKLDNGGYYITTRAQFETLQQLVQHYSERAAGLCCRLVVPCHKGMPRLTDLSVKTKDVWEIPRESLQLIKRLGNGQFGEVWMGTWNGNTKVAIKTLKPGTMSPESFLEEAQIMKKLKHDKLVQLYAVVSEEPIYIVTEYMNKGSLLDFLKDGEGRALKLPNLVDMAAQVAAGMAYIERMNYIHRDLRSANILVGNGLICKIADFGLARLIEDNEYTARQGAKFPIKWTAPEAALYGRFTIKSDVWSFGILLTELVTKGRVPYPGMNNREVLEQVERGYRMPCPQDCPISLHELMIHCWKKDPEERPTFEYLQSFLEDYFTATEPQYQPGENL
Chain of Insulin receptor (Homo sapiens) (P06213 28-758 limits assumed): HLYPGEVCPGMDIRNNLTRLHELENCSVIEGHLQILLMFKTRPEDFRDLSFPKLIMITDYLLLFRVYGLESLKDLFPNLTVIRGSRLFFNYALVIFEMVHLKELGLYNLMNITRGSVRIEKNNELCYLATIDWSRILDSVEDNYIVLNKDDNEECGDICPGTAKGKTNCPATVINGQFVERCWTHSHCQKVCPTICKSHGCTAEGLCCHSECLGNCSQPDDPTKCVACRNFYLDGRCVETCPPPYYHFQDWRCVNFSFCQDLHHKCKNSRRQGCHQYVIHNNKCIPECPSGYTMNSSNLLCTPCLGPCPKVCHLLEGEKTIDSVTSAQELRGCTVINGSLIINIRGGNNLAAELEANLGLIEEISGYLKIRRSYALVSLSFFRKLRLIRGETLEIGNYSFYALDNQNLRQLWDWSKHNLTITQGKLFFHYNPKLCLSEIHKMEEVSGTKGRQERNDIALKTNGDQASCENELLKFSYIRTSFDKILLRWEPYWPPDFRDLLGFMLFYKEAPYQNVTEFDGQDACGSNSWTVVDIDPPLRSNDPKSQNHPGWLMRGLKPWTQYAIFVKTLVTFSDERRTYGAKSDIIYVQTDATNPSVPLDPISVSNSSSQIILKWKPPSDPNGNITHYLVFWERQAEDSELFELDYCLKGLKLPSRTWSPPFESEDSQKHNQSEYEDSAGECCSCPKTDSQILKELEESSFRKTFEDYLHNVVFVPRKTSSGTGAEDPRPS
Chain of Insulin receptor (Homo sapiens) (P06213 763-1382 limits assumed): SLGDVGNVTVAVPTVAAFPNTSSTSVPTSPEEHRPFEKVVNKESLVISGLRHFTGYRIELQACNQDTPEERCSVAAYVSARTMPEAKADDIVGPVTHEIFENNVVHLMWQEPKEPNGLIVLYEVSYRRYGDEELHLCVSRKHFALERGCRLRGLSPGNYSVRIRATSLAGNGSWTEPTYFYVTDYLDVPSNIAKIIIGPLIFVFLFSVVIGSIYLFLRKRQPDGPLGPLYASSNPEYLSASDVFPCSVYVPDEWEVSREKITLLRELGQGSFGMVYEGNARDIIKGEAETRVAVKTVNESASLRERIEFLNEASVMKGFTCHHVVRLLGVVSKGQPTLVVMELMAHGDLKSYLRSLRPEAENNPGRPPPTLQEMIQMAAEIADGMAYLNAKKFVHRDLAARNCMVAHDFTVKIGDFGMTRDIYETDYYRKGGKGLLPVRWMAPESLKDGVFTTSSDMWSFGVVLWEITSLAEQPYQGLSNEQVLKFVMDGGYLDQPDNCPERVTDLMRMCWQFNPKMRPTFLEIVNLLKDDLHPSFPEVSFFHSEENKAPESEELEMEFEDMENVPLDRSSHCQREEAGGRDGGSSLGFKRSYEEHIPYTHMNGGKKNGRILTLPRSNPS

`NC(=O)c1ccc(Oc2nccc(-c3c(-c4ccc(F)cc4)ncn3C3CCNCC3)n2)cc1`: the inhibition in experiment [1] was 4.67%; in [2], 5.93%; in [3], 9.34%; in experiment [4], 8.68%; in [5] it was 1.08%; in experiment [6] it was 7.32%. The inhibition in experiment [7] worked out at 4.57%; in [8], 5.61%; in experiment [9], 6.15%; in [10] it was 2.66%; in experiment [11] it was 3.44%; in experiment [12], 6.86%. For the same compound, the inhibition in experiment [13] was 8.21%; in experiment [14], 5.51%; in experiment [15] it was 7.32%; in experiment [16], 7.88%; in [17], 6.48%; in experiment [18] it was 3.06%. In addition, the inhibition was found to be 4.99% in experiment [19] and 3.1% in experiment [20].

For the compound `NC(=O)c1cc(-c2ccc(F)cc2)cc(-c2ccncc2)c1N`, the inhibition in experiment [1] is 19.1%; in experiment [2] it was 5.25%; in [3], 2.93%; in experiment [4], 11.9%; in experiment [5], -3.97%; in experiment [6], -0.28%. Besides, the inhibition in experiment [7] stood at 0.18%; in [8] it was 2.97%; in [9], 15.4%; in [10], 0.07%; in [11], 5.17%; in experiment [12], 6.59%. Further, the inhibition in [13] is 7.14%; in [14], 2.14%; in experiment [15], -0.61%; in experiment [16], 5.25%; in experiment [17] it was 5.27%; in experiment [18] it was 1.58%. In addition, the inhibition in [19] was found to be 1.32%; in experiment [20] it was 0.92%.

For `NC(=O)c1cc(-c2ccncc2)cc(-c2ccccc2)c1N`, the inhibition is 3.74% in experiment [1]; 4.45% in experiment [2]; 5.13% in [3]; 8.7% in experiment [4]; 2.51% in experiment [5]; 2.14% in experiment [6]. Also, the inhibition in experiment [7] was 6.17%; in [8], 22.8%; in experiment [9], 64.8%; in experiment [10], 6.39%; in experiment [11], 37.6%; in experiment [12] it was 12.1%. The inhibition in [13] stood at 43.7%; in [14], 5.73%; in experiment [15], 5.9%; in [16], 6.28%; in experiment [17], 6.25%; in experiment [18] it was 2.11%. The inhibition in experiment [19] was 1.56%; in experiment [20], 1.61%.

As to `COc1ccc2cc(-c3c(-c4ccncc4)nc(-c4ccc(S(C)(=O)=O)cc4C)n3C)ccc2c1`, the inhibition is 18.2% in experiment [1]; 4.66% in experiment [2]; 4.49% in [3]; 11.5% in experiment [4]; -2.55% in experiment [5]; 4.4% in experiment [6]. Further, the inhibition was 10.1% in experiment [7]; 0.81% in [8]; -1.08% in experiment [9]; 1.95% in [10]; 7.37% in [11]; 5.89% in experiment [12]. In addition, the inhibition in [13] is 13.1%; in [14], 4.23%; in experiment [15] it was 3.79%; in experiment [16] it was 7.46%; in experiment [17] it was 5.18%; in [18], 2.39%. In addition, the figures for the inhibition in experiment [19] and in experiment [20] were 2.25% and 1.82%, respectively.

For `O=C(Nc1n[nH]c2cc(-c3cc(F)ccc3F)ccc12)C1CC1`, the inhibition in [1] was 10.9%; in experiment [2], 4.33%; in [3] it was 3.61%; in experiment [4], 8.84%; in experiment [5] it was -2.14%; in experiment [6] it was 0.33%. The inhibition in experiment [7] is 1.03%; in [8], -1.77%; in [9] it was 2.78%; in [10], 2.47%; in experiment [11], 6.73%; in experiment [12], 7.73%. For the same compound, the inhibition in experiment [13] was 8.12%; in [14], 0.54%; in experiment [15] it was 2.05%; in [16] it was 7.13%; in experiment [17], 4.97%; in [18], 1.56%. Also, the inhibition in [19] came out at 0.94%; in experiment [20], 2.16%.
